As a reminder, the AC50 is the concentration giving half of the maximal activity seen.

Values joined by “and” are separate entries in the source; they are usually repeats but may differ in a detail not shown here. Identical values can stand only once. Results filed as inconclusive are left out. Active and inactive are the calls of the source. Rule for the calls, unless noted: active = hit-call score of the fitted dose curve at least 0.9, where 1 is the maximum; inactive = score below 0.9.

Read-out in assay [1]: CD69, CD69 (gene 969)
Put plainly: BSK_LPS_CD69: BioMAP Diversity Plus: LPS Assay for CD69 Biomarker Activity (AID 2284303). To be noted: primary human HUVEC with PBMC. As for the experimental part: BSK_LPS is a cell-based, multiplexed-readout assay that uses umbilical vein endothelium and peripheral blood mononuclear cells, a human vascular primary cell co-culture, with measurements taken at 24 hours after chemical dosing in a 96-well plate.BSK_LPS_CD69 is an assay component measured in the BSK_LPS assay. It measures CD69 antibody related to regulation of gene expression using ELISA technology.Data from the assay component BSK_LPS_CD69 was analyzed at the endpoint, BSK_LPS_CD69, in the positive analysis fitting direction relative to DMSO as the negative control and baseline of activity. Using a type of binding reporter, gain or loss-of-signal activity can be used to understand protein changes. To generalize the intended target to other relatable targets, this assay endpoint is annotated to the 'cytokine' intended target family, where the subfamily is 'inflammatory factor'.
The levels of cell surface (or secreted, indicated by the prefix "s") biomarker endpoints were measured by ELISA. Overt cytotoxicity to cells in confluent adherent cultures (all systems other than the BT system) was assessed by measuring total protein levels using sulforhodamine B (SRB) staining in parallel cultures at the time of biomarker measurements, indicated as SRB endpoints. For proliferation assays for adherent cell types, individual cell types are cultured at sub-confluence and relative cell numbers quantified by SRB staining at time points optimized for each system (48 h: 3C and CASM3C systems; 72 h: BT and HDF3CGF systems; 96 h: SAg system). SRB was performed by staining cells with 0.1% SRB after fixation with 10% TCA and reading wells at 560 nm.Viability and proliferation of PBMC (T cells) was quantified by Alamar Blue reduction for the SAg and BT systems. For PBMC viability (referred to as PBMC Cytotoxicity within the assay endpoint names), cells were plated (75,000/well in a 96-well plate) and then chemical samples added for 1 h before addition of activators, SEB and TSST-1 (20 ng/mL final concentration each). Cells were incubated for 90 h. Then, Alamar Blue (20 uL/well) (Invitrogen, Cat DAL1100) was added for 6 h, and the plates were read with a fluorescence microplate reader at 546/580 nm (excitation/emission). For PBMC proliferation, cells were plated and activated as above but incubated for only 16 h prior to addition of Alamar Blue. Plates were read after 6 h.

Assay [2] is described as follows: IUF_NPC2b_neuronal_migration_120hr: Leibniz Research Institute for Environmental Medicine (IUF) 120-hour Neural Progenitor Cell Migration Assay for Neuron Migration (NPC2b) (AID 2284300). As for the experimental part:
IUF_NPC2-5 is a cell-based, multiplexed assay that uses hNPC, a human primary neural progenitor cells, with measurements taken at 72 or 120 hours after chemical dosing in a 96-well plate. Human neural progenitor cells (hNPC) are generated from human fetal brain cortex at gestational week (GW) 16-19. In the neural progenitor cell migration and differentiation assay (NPC2-5), hNPCs grown as spheres are plated on an extracellular matrix and migrate and differentiate out of the sphere core. The processes radial glia migration, neuronal and oligodendrocyte migration as well as neuronal differentiation, neuronal morphology and oligodendrocyte differentiation are studied using automated phase contrast imaging and automated fluorescence imaging in combination with high content image analysis. In parallel, the cell viability is assessed using an alamar blue viability assay and the cytotoxicity using a lactate dehydrogenase dependent membrane integrity assay.IUF_NPC2b_neuronal_migration_120hr is one of 12 assay components measured from the IUF_NPC2-5 assay. Neuronal migration distance at 120 hr is the mean distance of all neurons from the edge of the sphere core to each individual neuron (see IUF_NPC3_neuronal_differentiation_120hr). Neuronal migration is normalized to radial glia migration distance at 120 hr.Data from the IUF_NPC2b_neuronal_migration_120hr component was analyzed at the endpoint IUF_NPC2b_neuronal_migration_120hr in the positive analysis fitting direction relative to DMSO as the negative control and baseline of activity. Using a type of migration reporter, gain or loss-of-signal activity can be used to understand developmental effects.
Culture protocol: After the cell expansion period the cells are cultured for up to four weeks in which they are passaged every week as described in 3.6. Between one to three days after passaging spheres at a size of 0.3 mm are picked for the test method. For the assessment of neural progenitor cell migration and differentiation, the spheres are plated on poly-D-lysine/laminin coated 96-well flat bottom plates in differentiation medium (N2) to initiate migration and differentiation. Thereby one 0.3 mm big sphere is plated in the middle of a well. The differentiation medium consists of DMEM and Ham's F12 at a ratio of 3 to 1 supplemented with 1% N2 and 1% penicillin and streptomycin. Within 5 days NPCs radially migrate out of the sphere core and differentiate into radial glia cells (nestin positive), neurons (TUBB3 positive), oligodendrocytes (O4 positive) and astrocytes (GFAP positive). Cultivation during the test method is performed at 37C and 5% CO2 at a ph of 7.2-7.6.Exposure: 0.3 mm big hNPC are plated in the already prepared test conditions. […] Therefore, half of the test condition solution (e.g. solvent control or compound dilution) is replaced by freshly prepared test condition solution.Test Method: Migration distance and cytotoxicity is determined after 72 hours based on brightfield images of each well. […] On the ICC images, migration after 120 hours, neuronal and oligodendrocyte number, neuronal morphology and neuron/oligodendrocyte specific migration is assessed. immunocytochemical staining (ICC) generates an image for each sphere. The plates are scanned using an automated high content imaging device and all nuclei and their positions are determined automatically based on their intensity and size. […]

Assay [3] can be described thus: IUF_NPC3_neuronal_differentiation_120hr: Leibniz Research Institute for Environmental Medicine (IUF) 120-hour Neuronal Differentiation Assay (NPC3) (AID 2284301). An outline of the steps:
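Primary human fetal neural progenitor spheres (GW 16-19, 0.3 mm) plated on poly-D-lysine/laminin in N2 medium, exposed from day 0 for 120 h with half-medium refresh at day 3. TUBB3+ cells as percent of Hoechst nuclei in migration area; DMSO baseline.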

Assay [4] in a line: IUF_NPC4_neurite_length_120hr: Leibniz Research Institute for Environmental Medicine (IUF) 120-hour Neuronal Morphology Assay for Neurite Length (NPC4) (AID 2284302). As to the method:
IUF_NPC2-5 is a cell-based, multiplexed assay that uses hNPC, a human primary neural progenitor cells, with measurements taken at 72 or 120 hours after chemical dosing in a 96-well plate. Human neural progenitor cells (hNPC) are generated from human fetal brain cortex at gestational week (GW) 16-19. In the neural progenitor cell migration and differentiation assay (NPC2-5), hNPCs grown as spheres are plated on an extracellular matrix and migrate and differentiate out of the sphere core. The processes radial glia migration, neuronal and oligodendrocyte migration as well as neuronal differentiation, neuronal morphology and oligodendrocyte differentiation are studied using automated phase contrast imaging and automated fluorescence imaging in combination with high content image analysis. In parallel, the cell viability is assessed using an alamar blue viability assay and the cytotoxicity using a lactate dehydrogenase dependent membrane integrity assay.IUF_NPC4_neurite_length_120hr is one of 12 assay components measured from the IUF_NPC2-5 assay. The neurite length at 120 hr is the mean length in um of all neurons (see IUF_NPC3_neuronal_differentiation_120hr) that are identified by the skeletonization algorithm in Omnisphero.Data from the IUF_NPC4_neurite_length_120hr component was analyzed at the endpoint IUF_NPC4_neurite_length_120hr in the positive analysis fitting direction relative to DMSO as the negative control and baseline of activity. Using a type of differentiation reporter, gain or loss-of-signal activity can be used to understand developmental effects.
(§1) Culture protocol: After the cell expansion period the cells are cultured for up to four weeks in which they are passaged every week as described in 3.6. Between one to three days after passaging spheres at a size of 0.3 mm are picked for the test method. For the assessment of neural progenitor cell migration and differentiation, the spheres are plated on poly-D-lysine/laminin coated 96-well flat bottom plates in differentiation medium (N2) to initiate migration and differentiation. Thereby one 0.3 mm big sphere is plated in the middle of a well. The differentiation medium consists of DMEM and Ham's F12 at a ratio of 3 to 1 supplemented with 1% N2 and 1% penicillin and streptomycin. Within 5 days NPCs radially migrate out of the sphere core and differentiate into radial glia cells (nestin positive), neurons (TUBB3 positive), oligodendrocytes (O4 positive) and astrocytes (GFAP positive). Cultivation during the test method is performed at 37C and 5% CO2 at a ph of 7.2-7.6.Exposure: 0.3 mm big hNPC are plated in the already prepared test conditions. Exposure starts at day 0 of differentiation and is continued over five days of differentiation until the experiment is terminated. Cells are fed with fresh medium at day 3 of differentiation. Therefore, half of the test condition solution (e.g. solvent control or compound dilution) is replaced by freshly prepared test condition solution.Test Method: Migration distance and cytotoxicity is determined after 72 hours based on brightfield images of each well. […] On the ICC images, migration after 120 hours, neuronal and oligodendrocyte number, neuronal morphology and neuron/oligodendrocyte specific migration is assessed. immunocytochemical staining (ICC) generates an image for each sphere. The plates are scanned using an automated high content imaging device and all nuclei and their positions are determined automatically based on their intensity and size. […]

A short description of assay [5]: IUF_NPC5_oligodendrocyte_differentiation_120hr: Leibniz Research Institute for Environmental Medicine (IUF) 120-hour Oligodendrocyte Differentiation Assay (NPC5) (AID 2284304; active = hit-call score of the fitted dose curve at least 0.9, where 1 is the maximum;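 note: share of O4-positive cells among Hoechst nuclei found by CNN image analysis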). An outline of the steps:
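Human fetal neural progenitor spheres (0.3 mm) plated on poly-D-lysine/laminin in N2 differentiation medium and exposed for 120 h at 7 concentrations, with half-medium renewal at day 3. O4-positive cells identified by CNN, expressed as percent of Hoechst nuclei.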

The nature of assay [6]: IUF_NPC4_neurite_area_120hr: Leibniz Research Institute for Environmental Medicine (IUF) 120-hour Neuronal Morphology Assay for Neurite Area (NPC4) (AID 2284305; active = hit-call score of the fitted dose curve at least 0.9, where 1 is the maximum). As for the experimental part:
IUF_NPC2-5 is a cell-based, multiplexed assay that uses hNPC, a human primary neural progenitor cells, with measurements taken at 72 or 120 hours after chemical dosing in a 96-well plate. Human neural progenitor cells (hNPC) are generated from human fetal brain cortex at gestational week (GW) 16-19. In the neural progenitor cell migration and differentiation assay (NPC2-5), hNPCs grown as spheres are plated on an extracellular matrix and migrate and differentiate out of the sphere core. The processes radial glia migration, neuronal and oligodendrocyte migration as well as neuronal differentiation, neuronal morphology and oligodendrocyte differentiation are studied using automated phase contrast imaging and automated fluorescence imaging in combination with high content image analysis. In parallel, the cell viability is assessed using an alamar blue viability assay and the cytotoxicity using a lactate dehydrogenase dependent membrane integrity assay.IUF_NPC4_neurite_area_120hr is one of 12 assay components measured from the IUF_NPC2-5 assay. The neurite area at 120 hr is the mean area in pixel (without nuclei) of all neurons (see IUF_NPC3_neuronal_differentiation_120hr) that are identified by the skeletonization algorithm in Omnisphero.Data from the IUF_NPC4_neurite_area_120hr component was analyzed at the endpoint IUF_NPC4_neurite_area_120hr in the positive analysis fitting direction relative to DMSO as the negative control and baseline of activity. Using a type of differentiation reporter, loss-of-signal activity can be used to understand developmental effects.
as §1

Assay [7] can be described thus: IUF_NPC2-5_cytotoxicity_72hr: Cytotoxicity Assessment at 72 hours in the Leibniz Research Institute for Environmental Medicine (IUF) Neural Progenitor Cell Migration and Differentiation Assay for Cytotoxicity (NPC2-5) (AID 2284306; active = hit-call score of the fitted dose curve at least 0.9, where 1 is the maximum;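 note: LDH release into supernatant measured by resorufin fluorescence marking membrane damage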). In short, it runs like this: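 Human fetal (GW 16-19) neural progenitor spheres, 0.3 mm, plated on poly-D-lysine/laminin in N2 differentiation medium and exposed from day 0 to 7 concentrations plus solvent control (DMSO ≤0.1%). LDH-dependent resazurin-to-resorufin fluorescence in supernatant at 72 h.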

A short description of assay [8]: IUF_NPC2-5_cytotoxicity_120hr: Cytotoxicity Assessment at 120 hours in the Leibniz Research Institute for Environmental Medicine (IUF) Neural Progenitor Cell Migration and Differentiation Assay (NPC2-5) (AID 2284307; active = hit-call score of the fitted dose curve at least 0.9, where 1 is the maximum). In short, it runs like this:
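Human fetal (GW 16-19) neural progenitor spheres (0.3 mm) plated on poly-D-lysine/laminin in N2 differentiation medium, exposed 120 h with half-medium renewal at day 3; 7 concentrations plus solvent control, DMSO ≤0.1%. LDH release in supernatant read by resorufin fluorescence.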

The nature of assay [9]: IUF_NPC2-5_cell_number_120hr: Cell Number Assessment at 120 hours in the Leibniz Research Institute for Environmental Medicine (IUF) Neural Progenitor Cell Migration and Differentiation Assay (NPC2-5) (AID 2284308).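 Note: count of Hoechst-stained nuclei in migration zone around plated human neural progenitor spheres.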 In short, it runs like this: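 Human fetal neural progenitor spheres (0.3 mm) plated on poly-D-lysine/laminin in N2 differentiation medium, exposed five days across 7 concentrations with half-medium refresh at day 3. Hoechst-positive nuclei counted in migration area at 120 h, relative to DMSO.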

Assay [10] can be described thus: VALA_TUBHUV_Agonist_CellCount: Viability Assessment in the VALA Sciences human Umbilical Vein Endothelial Tubule Formation (TUBHUV) Agonism Assay (AID 2284309; active = hit-call score of the fitted dose curve at least 0.9, where 1 is the maximum). In short, it runs like this:
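HUVEC co-cultured 1:3 with HDF for 3 days in 10 ng/ml VEGF, then compounds added in VEGF medium for a further 3 days (72 h). Nuclear-stain/CD31 imaging cell count. Positive-direction fit versus 0.1% DMSO vehicle.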

On to `O=C(O)C(F)(F)C(F)(F)C(F)(F)C(F)(F)C(F)(F)C(F)(F)C(F)(F)C(F)(F)C(F)(F)F`, for which the AC50 in [1] was 49.1 µM (active) and 45.4 µM (active).
The same measure, in the same setting: in the case of `NS(=O)(=O)C(F)(F)C(F)(F)C(F)(F)C(F)(F)C(F)(F)C(F)(F)C(F)(F)C(F)(F)F` it was 38.4 µM (active) and 24.5 µM (active).
Consider `COc1ccc(O)c(C(C)(C)C)c1`, for which the result in assay [1] was inactive.
As to `O=C(O)C(F)(F)C(F)(F)C(F)(F)C(F)(F)C(F)(F)C(F)(F)C(F)(F)C(F)(F)F`, in [1], the AC50 is 41.8 µM (active) and 30 µM (active).
Take `CO/C=C(/C(=O)OC)c1ccccc1COc1cccc(C(F)(F)F)n1`: the AC50 in assay [2] is 50 µM (active); in assay [3], 22.2 µM (active); in assay [4], 19.7 µM (active); in [5], 1.51 µM (active); in [9], 9.92 µM (active). The compound was called inactive in assay [6], in [7] and in [8].
Take `C=CC(N)=O`: the compound was called inactive in assay [2], in [3], in assay [4], in assay [5], in assay [6] and in assay [7]. Further, the compound was called inactive in [8] and in assay [9].
For the compound `Oc1ccc(C(c2ccc(O)cc2)(C(F)(F)F)C(F)(F)F)cc1`, in assay [10], the AC50 is 65.5 µM (active).

For the origin of these results see PubChem BioAssay (EPA / NIEHS).
